Results from PubChem BioAssay (EPA / NIEHS).
Records with an inconclusive call do not appear. The source made the active and inactive calls. The calls were made as follows, unless noted: active = hit-call score of the fitted dose curve at least 0.9, where 1 is the maximum; inactive = score below 0.9.

How the values were obtained:
[1] = CEETOX_H295R_11DCORT: CeeTox H295R High-throughput Steroidogenesis Assay for 11-Deoxycortisol (11DCORT) (AID 2283432); settings: actives raise or lower the signal
Summary of the method: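 H295R cells; 10 uM forskolin prestim 48 h; compound in 0.1% DMSO 48 h; media extracted with MTBE; 11-deoxycortisol by LC-MS/MS, 7-point standard curve; gain/loss vs DMSO baseline; viability by MTT in same wells.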

[2] = CEETOX_H295R_CORTIC: CeeTox H295R High-throughput Steroidogenesis Assay for Corticosterone (CORTIC) (AID 2283437); settings: actives raise or lower the signal;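 also: corticosterone secreted into medium quantified by mass spectrometry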
Summary of the method: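 H295R adrenal cells prestimulated 48 hours with 10 uM forskolin, then exposed 48 hours to chemical in 0.1% DMSO. Corticosterone in medium measured by HPLC-MS/MS after MTBE extraction; MTT viability in the same wells; bidirectional fit versus DMSO.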

[3] = CEETOX_H295R_CORTISOL: CeeTox H295R High-throughput Steroidogenesis Assay for Cortisol (AID 2283438); settings: actives raise or lower the signal;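 also: cortisol secreted into medium quantified by LC-MS/MS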
Summary of the method: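 Forskolin-primed H295R cells (10 uM, 48 h) treated 48 h with test chemical in 0.1% DMSO. Cortisol in medium quantified by MTBE extraction and HPLC-MS/MS; bidirectional fit vs DMSO, MTT viability in same wells.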

[4] = CEETOX_H295R_DOC: CeeTox H295R High-throughput Steroidogenesis Assay for DOC (AID 2283439); settings: actives raise or lower the signal
Summary of the method: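 H295R cells prestimulated 48 h with 10 uM forskolin, then exposed 48 h to test chemical (0.1% DMSO final). Medium 11-deoxycorticosterone measured by HPLC-MS/MS after MTBE extraction; bidirectional fit vs DMSO, viability checked by MTT in same wells.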

[5] = target: Estrogen receptor (Homo sapiens) + Estrogen receptor beta (Homo sapiens) (UniProt P03372+Q92731); assay: OT_ER_ERaERb_1440: Odyssey Thera (OT) 24-hour HEK293T Protein-Complementation Assay for Estrogen Receptor-alpha/-beta Homodimer (AID 2283356; active = hit-call score of the fitted dose curve at least 0.9, where 1 is the maximum;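 also: heteromer of ER alpha and ER beta binding domains; hits raise reporter fluorescence and both agonists and antagonists give an increase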)
Summary of the method: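 Heterodimerisation of ERα (aa 310-547) and ERβ (aa 263-489) ligand binding domains was tracked as fluorescence gain in stably transfected HEK293T cells following 24 h dosing, normalised to DMSO controls.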

[6] = CCTE_Shafer_MEA_dev_firing_rate_mean: CCTE's Neural Network Formation Assay for Mean Firing Rate, Shafer Lab (AID 2284031)
Summary of the method: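 Primary rat cortical neurons on 48-well MEA plates, exposed from plating day 0 with dosing renewed on DIV 5 and 9. Mean well firing rate over active electrodes, recorded days 5, 7, 9, 12, summarised as trapezoidal AUC.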

[7] = CCTE_Shafer_MEA_dev_per_burst_spike_percent: CCTE's Neural Network Formation Assay for Percent of Spikes in a Burst, Shafer Lab (AID 2284032)
Summary of the method: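 Rat primary cortical neurons on 16-electrode MEA wells, dosed from plating day 0 for 12 days with renewal on DIV 5 and 9; spikes-in-bursts percentage averaged over bursting electrodes, collapsed as AUC across days 5, 7, 9, 12; loss direction versus DMSO.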

[8] = CCTE_Shafer_MEA_dev_active_electrodes_number: CCTE's Neural Network Formation Assay for Number of Active Electrodes, Shafer Lab (AID 2284040; active = hit-call score of the fitted dose curve at least 0.9, where 1 is the maximum)
Summary of the method: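 Primary rat cortical neurons on 16-electrode MEA wells, exposed from day 0 through day 12 with compound renewed at DIV 5 and 9 feeds. Active electrodes (mean firing ≥5 spikes/min) counted at DIV 5, 7, 9, 12; trapezoidal AUC across days, loss-of-signal versus DMSO.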

[9] = CCTE_Shafer_MEA_dev_per_burst_interspike_interval: CCTE's Neural Network Formation Assay for Burst Interspike Interval, Shafer Lab (AID 2284044);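 also: mean spike spacing inside bursts as AUC over recordings on days 5 7 9 12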
Summary of the method: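 Developmental network-formation MEA in primary rat cortical cultures with exposure spanning days 0–12. Within-burst ISI is averaged per well and integrated across recording days by area under the curve, with DMSO as negative control baseline.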

[10] = CCTE_Shafer_MEA_dev_burst_duration_mean: CCTE's Neural Network Formation Assay for Mean Burst Duration, Shafer Lab (AID 2284045);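 as to AC50: curve fitted for loss meaning shorter burst duration than DMSO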
Summary of the method: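 Primary rat cortical neurons on 48-well 16-electrode MEA plates, exposed from day 0 with renewal at DIV 5 and 9; spontaneous activity recorded on days 5, 7, 9, 12. Well-mean burst duration across bursting electrodes, collapsed as trapezoidal AUC; DMSO baseline.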

[11] = CCTE_Shafer_MEA_dev_interburst_interval_mean: CCTE's Neural Network Formation Assay for Mean Interburst Interval, Shafer Lab (AID 2284046);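 also: well-mean interburst interval of bursting electrodes as AUC over four recording days; curve fitted for decrease in interburst interval relative to DMSO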
Summary of the method: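 Rat cortical neurons, 1.5 x 10^5 cells/well, 48-well MEA; compound from day 0 through DIV 12, media and treatment renewed DIV 5/9. Recordings DIV 5, 7, 9, 12; well-mean interburst interval → trapezoidal AUC, loss direction vs DMSO.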

[12] = CCTE_Shafer_MEA_dev_network_spike_number: CCTE's Neural Network Formation Assay for Number of Network Spikes, Shafer Lab (AID 2284048);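 also: synchronized bursts across electrodes counted on days 5 7 9 12 and integrated as AUC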
Summary of the method: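 Primary rat cortical neurons on PEI/laminin 48-well MEA plates, dosed from plating day 0 for 12 days, renewed at DIV 5 and 9. Network spike counts recorded DIV 5, 7, 9, 12, collapsed as trapezoidal AUC; DMSO baseline.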

[13] = CCTE_Shafer_MEA_dev_network_spike_peak: CCTE's Neural Network Formation Assay for Mean Number of Electrodes in Network Spike, Shafer Lab (AID 2284049)
Summary of the method: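 Network-spike peak electrode count from recordings on days 5, 7, 9 and 12 was combined as trapezoidal area under the curve. Rat cortical cultures were treated continuously from plating, with compound renewed at each feed (DIV 5, 9); fits versus DMSO.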

[14] = CCTE_Shafer_MEA_dev_spike_duration_mean: CCTE's Neural Network Formation Assay for Mean Spike Duration, Shafer Lab (AID 2284051);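 also: mean network spike duration pooled as area under curve over DIV 5 to 12 recordings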
Summary of the method: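 Rat cortical primary cultures, 48-well MEA (16 electrodes/well); compound from plating, renewed DIV 5, 9. Network spike duration (AxIS adaptive detector) recorded DIV 5/7/9/12, combined as trapezoidal AUC; loss direction vs DMSO.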

[15] = CCTE_Shafer_MEA_dev_network_spike_duration_std: CCTE's Neural Network Formation Assay for Standard Deviation of Network Spike Duration, Shafer Lab (AID 2284052);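 also: area under curve of spike duration SD across recording days 5 to 12; hits are decreases in network spike duration SD versus DMSO vehicle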
Summary of the method: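 Rat cortical cultures, 1.5 x 10^5 cells/well, exposed continuously from plating to DIV 12 with media/compound renewal at DIV 5, 9. Spontaneous activity recorded DIV 5/7/9/12, AxIS adaptive spike detector; AUC across days; negative direction vs DMSO.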

[16] = CCTE_Shafer_MEA_dev_per_network_spike_spike_number_mean: CCTE's Neural Network Formation Assay for Mean Number of Spikes in a Network Spike, Shafer Lab (AID 2284053)
Summary of the method: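 Rat cortical primary cultures on 48-well MEA; compound from day 0, re-dosed with full media change DIV 5, 9. Recorded DIV 5, 7, 9, 12; spikes in 0.05 s window at network-spike peak ÷ total network spikes; AUC; loss vs DMSO.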

[17] = CCTE_Shafer_MEA_dev_per_network_spike_spike_percent: CCTE's Neural Network Formation Assay for Percent of Spikes in a Network Spike, Shafer Lab (AID 2284054)
Summary of the method: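 Rat primary cortical neurons were grown on 48-well MEA plates (16 electrodes/well), exposed from plating day 0 through day 12, with treatment renewed on DIV 5 and 9. Percent of spikes within 0.05 s network-spike peaks was measured, summarised as AUC across days 5, 7, 9, 12.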

[18] = tested on: SRD5A2 (gene 6716); assay: CCTE_Deisenroth_5AR_NBTE_ratio: CCTE's 5alpha-reductase NanoBRET Target Engagement Assay - Ratio, Deisenroth Lab (AID 2284322); settings: actives raise or lower the signal
Summary of the method: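 HEK293T transiently expressing SRD5A2-NanoLuc; cells exposed to chemical (8-point, 10 nM - 29.9 uM) for 5 h total, testosterone tracer added for final 2 h. NanoBRET acceptor/donor ratio (650/460 nm), bidirectional fit vs DMSO.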

[19] = target: human Dopamine Transporter (DAT), SLC6A3 (gene 6531) (UniProt Q01959); assay: NVS_TR_hDAT: NovaScreen (NVS) Transporter Assay for human Dopamine Transporter (DAT) (AID 2283374; active = hit-call score of the fitted dose curve at least 0.9, where 1 is the maximum;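 also: activity means loss of bound radioligand signal relative to DMSO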)
Summary of the method: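 Cell-free radioligand displacement binding at human DAT, 1 h after dosing, with filtration and scintillation counting. Primary screen in duplicate at 25 uM, actives then in concentration series. Loss of bound signal versus DMSO scored.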

[20] = target: rat Peripheral-type Benzodiazepine Receptor (PBR), Tspo (gene 24230) (UniProt P16257); assay: NVS_MP_rPBR: NovaScreen (NVS) Membrane Protein Assay for rat Peripheral-type Benzodiazepine Receptor (PBR) (AID 2283335; active = hit-call score of the fitted dose curve at least 0.9, where 1 is the maximum)
Summary of the method: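 Rat kidney membranes; radioligand binding with displacement, filter-based scintillation counting, 1 h incubation. Primary screen in duplicate at 25 uM, actives followed in concentration series; loss of binding vs DMSO.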

Measured: AC50

Sequence of Estrogen receptor (Homo sapiens) + Estrogen receptor beta (Homo sapiens) (P03372 whole entry, looked up, the tested form may be a part): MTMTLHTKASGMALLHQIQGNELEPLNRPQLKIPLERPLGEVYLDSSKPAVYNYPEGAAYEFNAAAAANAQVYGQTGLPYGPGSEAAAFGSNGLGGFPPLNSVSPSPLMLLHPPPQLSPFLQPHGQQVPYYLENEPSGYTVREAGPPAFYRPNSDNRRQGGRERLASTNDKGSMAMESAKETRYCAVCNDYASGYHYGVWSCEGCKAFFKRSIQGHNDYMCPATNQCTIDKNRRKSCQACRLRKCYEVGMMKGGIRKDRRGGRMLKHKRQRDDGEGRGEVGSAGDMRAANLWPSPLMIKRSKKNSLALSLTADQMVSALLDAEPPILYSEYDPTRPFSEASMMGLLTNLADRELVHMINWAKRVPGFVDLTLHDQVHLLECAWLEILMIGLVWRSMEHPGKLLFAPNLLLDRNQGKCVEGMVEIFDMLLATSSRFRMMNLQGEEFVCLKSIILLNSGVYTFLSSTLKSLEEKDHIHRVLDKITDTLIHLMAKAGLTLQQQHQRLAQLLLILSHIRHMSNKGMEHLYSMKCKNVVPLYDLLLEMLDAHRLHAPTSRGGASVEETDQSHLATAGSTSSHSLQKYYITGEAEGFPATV
Sequence of Estrogen receptor (Homo sapiens) + Estrogen receptor beta (Homo sapiens) (Q92731 whole entry, looked up, the tested form may be a part): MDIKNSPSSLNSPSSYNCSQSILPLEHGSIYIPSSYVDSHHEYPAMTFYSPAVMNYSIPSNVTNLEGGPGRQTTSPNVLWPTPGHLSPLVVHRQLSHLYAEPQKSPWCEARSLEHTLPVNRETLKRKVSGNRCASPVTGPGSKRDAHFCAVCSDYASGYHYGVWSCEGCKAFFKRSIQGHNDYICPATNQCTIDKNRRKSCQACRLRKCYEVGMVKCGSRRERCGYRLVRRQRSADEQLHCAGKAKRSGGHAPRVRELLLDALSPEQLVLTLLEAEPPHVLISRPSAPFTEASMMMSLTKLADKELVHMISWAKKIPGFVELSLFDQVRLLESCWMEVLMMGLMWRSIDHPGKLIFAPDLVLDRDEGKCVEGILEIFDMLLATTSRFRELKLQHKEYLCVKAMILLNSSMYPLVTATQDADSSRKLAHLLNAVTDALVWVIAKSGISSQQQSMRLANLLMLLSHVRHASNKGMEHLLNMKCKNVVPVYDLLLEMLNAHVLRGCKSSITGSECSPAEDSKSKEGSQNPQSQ
Sequence of rat Peripheral-type Benzodiazepine Receptor (PBR), Tspo (gene 24230) (P16257 whole entry, looked up): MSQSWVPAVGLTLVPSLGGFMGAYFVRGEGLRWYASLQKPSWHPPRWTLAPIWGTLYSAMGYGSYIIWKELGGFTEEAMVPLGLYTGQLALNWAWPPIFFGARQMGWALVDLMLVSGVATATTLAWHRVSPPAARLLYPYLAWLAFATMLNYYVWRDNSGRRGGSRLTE
Sequence of human Dopamine Transporter (DAT), SLC6A3 (gene 6531) (Q01959 whole entry, looked up): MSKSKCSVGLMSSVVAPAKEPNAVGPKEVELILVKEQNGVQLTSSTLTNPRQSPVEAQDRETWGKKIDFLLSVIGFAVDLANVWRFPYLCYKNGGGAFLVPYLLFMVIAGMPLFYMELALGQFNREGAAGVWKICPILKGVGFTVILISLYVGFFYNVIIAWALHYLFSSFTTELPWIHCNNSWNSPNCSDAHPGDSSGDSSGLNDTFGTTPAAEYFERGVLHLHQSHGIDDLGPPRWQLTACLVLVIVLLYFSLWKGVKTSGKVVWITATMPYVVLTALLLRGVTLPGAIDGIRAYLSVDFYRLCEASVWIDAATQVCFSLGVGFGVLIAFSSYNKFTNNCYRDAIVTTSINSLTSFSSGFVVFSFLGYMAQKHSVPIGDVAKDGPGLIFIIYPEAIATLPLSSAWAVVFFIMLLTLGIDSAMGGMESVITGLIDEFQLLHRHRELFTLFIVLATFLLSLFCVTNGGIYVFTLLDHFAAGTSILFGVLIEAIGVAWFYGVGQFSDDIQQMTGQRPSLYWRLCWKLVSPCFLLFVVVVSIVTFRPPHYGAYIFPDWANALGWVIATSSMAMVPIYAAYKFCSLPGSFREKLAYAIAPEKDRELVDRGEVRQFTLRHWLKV

Cc1cc(O)cc(C)c1Cl
inactive: [1] | [2] | [3] | [4]

CCCCCCC1CCC(=O)O1 (stereo not drawn)
inactive: [5]

NC(N)=Nc1nc(CSCCC(N)=NS(N)(=O)=O)cs1
inactive: [6] | [7] | [8] | [9] | [10] | [11] | [12] | [13] | [14] | [15] | [16] | [17]

c1ccc(CNc2ncnc3nc[nH]c23)cc1
inactive: [1] | [2] | [3] | [4]

Cc1cc2nc3c(=O)[nH]c(=O)nc-3n(C[C@H](O)[C@H](O)[C@H](O)CO)c2cc1C
active: [18] 27.1 µM

C=C1CC[C@H]2C[C@@H]1C2(C)C
inactive: [5]

CN(C)CCC(c1ccc(Cl)cc1)c1ccccn1 (stereo not drawn)
inactive: [6] | [7] | [8] | [9] | [10] | [11] | [12] | [13] | [14] | [15] | [16] | [17]
active: [19] 2.54 µM

CC1=NN(c2cc(Cl)c(S(=O)(=O)O)cc2Cl)C(=O)C1N=Nc1ccc(S(=O)(=O)O)cc1 (stereo not drawn)
active: [18] 10 µM

O=C(C(=O)c1ccccc1)c1ccccc1
active: [20] 1.86 µM | [19] 1.07 µM

O=C(O)/C=C\C(=O)O
inactive: [18]

CCO[Si](CCCN)(OCC)OCC
inactive: [1] | [2] | [3] | [4]

CCC(C)NC(N)=O (stereo not drawn)
active: [19] 26.9 µM

CC[N+](CC)(CC(=O)Nc1c(C)cccc1C)Cc1ccccc1 (tested in a mixture with another compound)
active: [20] 3.68 µM

CCCCCCCCCCCCCCCCCC[N+](C)(C)C
active: [19] 2.52 µM

CN(C)c1ccc(C(c2ccccc2)c2ccc(N(C)C)cc2)cc1
active: [20] 25 µM

CC[N+](CC)(CC(=O)Nc1c(C)cccc1C)Cc1ccccc1
inactive: [20]

CCOC(=O)c1ccccc1
inactive: [5]

CC1(C)S[C@@H]2[C@H](NC(=O)[C@H](N)c3ccccc3)C(=O)N2[C@H]1C(=O)O
inactive: [6] | [7] | [8] | [9] | [11] | [12] | [13] | [14] | [15] | [16] | [17]
active: [10] 22.6 µM

CCCCCC[C@@H](O)C/C=C\CCCCCCCC(=O)O
inactive: [18]
